# Test results reported in PubChem BioAssay AID2315 (National Center for Advancing Translational Sciences (NCATS), 2010).
# Hit rate of the full screen: of about 290,000 compounds, about 27,000 (9.3%) were called active. Shown is part of a subset that was picked to be rich in actives. Values without a mark were called inactive. Cut-off read from the data, not from the text of the source: active = inhibition mostly above about 28% (no sharp cut-off); inactive = mostly below about 43%.
# Assay: A qHTS for Small Molecule Inhibitors of Shiga Toxin; note: 0% is about no effect
# Conditions: Vero cells, Shiga toxin protein synthesis inhibition reporter; at 38.7 µM, hits give high values
row,Compound,inhibition
1,Cc1ccc(CSc2nc(-c3ccccc3)c(C#N)c(=O)[nH]2)cc1,22.6%
2,O=C(Nc1ccccc1N1CCCCC1)c1cccc(F)c1,16.3%
3,O=C(O)c1ccccc1C(=O)Nc1nc(-c2ccccc2)cs1,-11.1%
4,NC(=O)Cn1cc(/C=N\NS(=O)(=O)c2ccccc2)c2ccccc21,-5.18%
5,COc1cccc(C(=O)N/N=C(\C)c2cccc(NC(=O)c3ccc(F)cc3)c2)c1OC,77.4% (active)
6,Cc1cccn2c(=O)c(/C=C(\C#N)C(N)=O)c(N3CCCCCC3)nc12,-3.79%
7,Cn1nccc1/C=N\NC(=O)c1ccc(Cl)cc1,30.8% (active)
8,COc1ccc(Nc2ncc(F)c(N3CCOCC3)n2)cc1,68.5% (active)
9,NC(=O)COC(=O)c1ccc2c(c1)C(=O)N(Cc1ccco1)C2=O,-6.38%
10,CCCOc1ccc(CNC(=O)C2CCN(c3nn4c(=O)cc(C)nc4s3)CC2)cc1,-3.64%
11,Cc1ccc(CNC(=O)C(=O)c2cn(CC(=O)N3CCOCC3)c3ccccc23)cc1,79.4% (active)
12,CN(Cc1ccccc1)S(=O)(=O)c1nnc(NC(=O)c2ccccc2F)s1,-6.12%
13,C[C@H](NC(=O)c1nc[nH]c1C(=O)NCC(=O)OC(C)(C)C)c1ccccc1,-2.69%
14,C/C(CC(=O)Nc1ccc(N(C)C)cc1)=N\NC(=O)c1ccccc1F,121% (active)
15,COc1ccc(C)cc1NC(=O)Nc1ccccc1SC,-0.581%
16,CCOc1ccccc1/C=N/Nc1nc2ccccc2o1,49% (active)
17,COc1ccc(-c2[nH]nc(-c3ccccc3)c2-c2nc3ccccc3[nH]2)cc1,-19.5%
18,CC1CCN(C2=NC(=O)/C(=C/c3ccc(O)cc3)S2)CC1,38.6%
19,CCOC(=O)NC(=O)/C(C#N)=C\c1ccccc1,-2.62%
20,Cc1ccccc1NC(=S)NC(=O)Cc1ccc(Cl)cc1,-4.05%
21,CCN(CC)CCCNC(=O)Cn1cnc2sc(C)c(S(=O)(=O)N3CCN(c4ncccn4)CC3)c2c1=O,-11.2%
22,CCn1c(SCC(=O)Nc2nc3ccc(OC)cc3s2)nnc1-c1ccoc1C,56.7%
23,CCOC(=O)N1CCN(S(=O)(=O)c2ccc(OC)cc2)CC1,-26%
24,Cc1c(C(=O)OC(C)C)sc(NC(=O)c2cccnc2)c1C#N,30.6%
25,Cc1noc(C)c1CCC(=O)O,17.5%

row,Compound,inhibition
1,O=C(N/N=C/c1cccnc1)c1cc2ccccc2cc1O,87.2% (active)
2,C=CCNc1nc(C)nc(OC)n1,-12.3%
3,Cc1cccc(-n2cnc(C(=O)NNC(=S)Nc3ccccc3)c2)n1,-10.7%
4,O=C(CN1CCN(c2ccccc2F)CC1)c1ccc2c(c1)OCO2,53% (active)
5,O=C(NCCc1c[nH]c2ccccc12)C1CCN(Cc2ccc(Br)cc2)CC1,-4.77%
6,CN(CC1CCCO1)S(=O)(=O)c1ccc(C(=O)Nc2ccc(F)cc2)cc1 (centres undefined),11.9%
7,CN1C(=O)C(CC(=O)Nc2ccccc2)S/C1=N/c1nccs1 (centres undefined),-5.12%
8,COc1ccc(NC(=S)N2CCc3cc(OC)c(OC)cc3C2)cc1,11.3%
9,Cc1ccc(-n2nc(C)c(/C=N/NC(=O)c3cccs3)c2Cl)cc1,41% (active)
10,Cn1cc(C(=O)c2ccc(Cl)cc2Cl)cc1C(=O)NN,-5.33%
11,Cc1cccc(N(CC(=O)Nc2ccc(-c3nc4ccc(C)cc4s3)cc2)S(C)(=O)=O)c1,146% (active)
12,COc1cc(OC)c(C(=O)NCc2ccc3c(c2)OCO3)cc1OC,-10.8%
13,O=C(CSc1nnc2n1CCCN2)c1ccccc1,53.5% (active)
14,COC(=O)c1ccccc1NC(=S)NC(=O)c1ccccc1F,-1.7%
15,COC(=O)N/N=C/c1ccc(/C=N/NC(=O)OC)cc1,-9.65%
16,CCc1ccc(NC2Nc3cc(C)nn3S2)cc1 (centres undefined),52% (active)
17,COc1ccc(-c2csc3nc(-c4ccccc4F)oc(=O)c23)cc1OC,1.32%
18,CC(Oc1ccccc1)C(=O)Nc1c2c(nn1-c1ccccc1)CS(=O)C2 (centres undefined),-1.03%
19,CCOc1ccccc1NC(=O)Cn1nnc(C(=O)NCc2cccs2)c1N,-4%
20,Cc1ccc(NC(=O)C2CCCN2C(=O)OCc2ccccc2)cc1C (centres undefined),-4.8%
21,Cc1ccc(NC(=O)c2sccc2C)cc1[N+](=O)[O-],87.3% (active)
22,O=C(/C=C/c1ccc(Cl)cc1)NCCCn1ccnc1,63.2%
23,COc1ccc(-c2cc(C(=O)NCCCN3CCOCC3)no2)cc1,20%
24,O=C(COc1ccc2c3c(c(=O)oc2c1)CCCC3)NCC(O)c1ccccc1 (centres undefined),-3.53%
25,COc1cccc(C(O)c2nc3ccccc3n2C)c1 (centres undefined),-5.57%

row,Compound,inhibition
1,COc1cc2c(cc1OC)C(c1cccc([N+](=O)[O-])c1)=NCC2,-8.7%
2,Cn1nccc1C(=O)NC1CCCc2c1cnn2-c1ccccc1F (centres undefined),-4.18%
3,COc1ccc(NC(=O)Cn2ncn3c(cc4ccccc43)c2=O)c(OC)c1OC,-6.32%
4,COc1ccccc1C1=Nc2cccc3cccc(c23)N1,-3.03%
5,CCc1nc2sc(C(=O)O)c(N)c2c2c1CCCC2,-12.9%
6,O=C(O)c1ccc(-n2nc(-c3ccccc3)c3ccccc3c2=O)cc1,17.9%
7,COc1cc(C(=O)NCc2cc3cc(Cl)ccc3n2C)cc(OC)c1OC,-6.37%
8,COCCOC(=O)C1=C(C)NC(=O)NC1c1cc2c(cc1Br)OCO2 (centres undefined),13.8%
9,C=CCn1c(SCC(=O)NC)nnc1C12CC3CC(CC(C3)C1)C2,13.7%
10,Cc1nn(C)cc1S(=O)(=O)N1CCN(c2ccc(F)cc2)CC1,-28%
11,OCCn1c(-c2ccccc2)csc1=Nc1ccccc1,29.8% (active)
12,Cn1cc(Cl)c(C(=O)NNC(=S)Nc2cccc(Cl)c2)n1,49.5% (active)
13,COc1cccc(-n2c(SCC(=O)c3c[nH]c4ccccc34)nc3ccccc3c2=O)c1,-9.99%
14,O=C(/C=C/c1cccs1)c1cc(Cl)ccc1OC(=O)N1CCOCC1,18.1%
15,O=C1CCN(C(=S)NCCc2ccccc2)CC1,35.2%
16,COCCNc1nc(-n2nc(C)cc2C)nc2sc3c(c12)CCCC3,51.2% (active)
17,O=C(CN1C2=NCCN2c2ccccc21)c1cccs1,-3.32%
18,Cc1cc(-c2ccc(S(=O)(=O)N3CCc4ccccc4C3)s2)on1,-19.6%
19,CCSc1nc(O)c(C(c2cccc(OC)c2)c2c(O)nc(SCC)[nH]c2=O)c(=O)[nH]1,19.1%
20,COC(=O)c1ccc(/C=N/N2C(C)CCCC2C)cc1 (centres undefined),66.3% (active)
21,CSc1ncccc1C(=O)NCc1ccccc1Cl,-6.54%
22,Cc1cccc[n+]1CC(=O)c1ccccc1,5.04%
23,CC1=CC2=NC(=O)/C(=C/c3coc4ccccc4c3=O)C(=N)N2O1,11.7%
24,Cc1ccc(NC(=S)NCCc2ccc(Cl)cc2)c(C)c1,13.6%
25,Cc1cccc(CC(=O)N2CCN=C2SCc2ccc([N+](=O)[O-])cc2)c1,2.92%

row,Compound,inhibition
1,COc1cc(OC)c(C(=O)NC2CC(C)(C)NC(C)(C)C2)cc1OC,-5.21%
2,S=C(Nc1cccc(Cl)c1)Nc1ccc2cn[nH]c2c1,34.5%
3,Cc1cc(=O)[nH]c(SCc2cccc(F)c2)n1,-4.74%
4,Cc1ccc(Nc2c(F)c(F)c(F)c(F)c2C(=O)O)c(C)c1,-5.02%
5,COc1ccc(NC(=O)CSc2nc(C)cs2)cc1,66.4% (active)
6,COc1ccc(NC(=O)CN2C(=O)COc3ccc(S(=O)(=O)N4CCOCC4)cc32)c(OC)c1,-2.93%
7,O=C(NCc1cccnc1)c1ccccc1NC(=O)c1c(F)cccc1F,-17.6%
8,COc1ccc(-c2nc(CS(=O)CC(=O)NCc3ccccc3)c(C)o2)cc1OC (centres undefined),-3.29%
9,N#Cc1ccc(C2N=C(c3ccccc3)NO2)cc1 (centres undefined),89.5% (active)
10,CN(c1ccccc1)S(=O)(=O)c1ccc(C(=O)NCCc2ccccc2)cc1,50.1% (active)
11,CCc1nc(Nc2ccc(NC(C)=O)cc2)c2oc3ccccc3c2n1,-2.91%
12,CCOc1ccc(NC(=O)COc2ccc(S(=O)(=O)N3CCCC3)cc2)cc1,22.6%
13,COc1cc(CCC(=O)Nc2ccncc2Cl)cc(OC)c1OC,-2.22%
14,COc1ccc(C(=O)/C=C/Nc2ccccn2)cc1,-2.27%
15,Cc1cc(OCC(=O)NCC(O)c2ccccc2)c2c(C)c(C)c(=O)oc2c1 (centres undefined),0.938%
16,O=C(Cn1c(=O)sc2ccccc21)Nc1nc2c(s1)CCCC2,22.4%
17,Cc1ccc(S(=O)(=O)c2nc(-c3cccs3)oc2NCc2cccnc2)cc1,-2.32%
18,CCOc1c2ccc(C(=O)NCc3ccc4c(c3)OCO4)cc2nn1C,9.39%
19,Cc1ccc(C(=O)c2coc3ccc(O)c(CN(C)C)c23)cc1,-0.742%
20,c1ccc2sc(SNC3CCCCC3)nc2c1,25.3%
21,Cc1c(CN2CCC(n3nccc3NC(=O)CCc3ccccc3)CC2)cnn1C,4.45%
22,COc1ccc(S(=O)(=O)N2CN(CCc3ccc(OC)c(OC)c3)c3nc4ccccc4nc32)cc1,-10.2%
23,COc1ccc(OC)c(-c2csc(-c3cccs3)n2)c1,45.3% (active)
24,CCOc1ccc(CNC(=O)CCC(=O)N2CCSc3ccccc32)cc1,5.1%
